Compound activity (PubChem BioAssay)
An excerpt weighted towards active compounds, which were near 3.2% of everything screened.
LmPK inhibitor – qHTS Assay for Inhibitors of Leishmania Mexicana Pyruvate Kinase (LmPK). 290,000 tested, 0.37% active. Q27686. Potency, µM (top dose mostly 57.5 µM), without a hit: at the highest dose activity change, negative = inhibition, hits mostly inhibitors. purified LmPK, Kinase-Glo ATP luminescence, 1 h
Target sequence (Q27686 whole entry, looked up): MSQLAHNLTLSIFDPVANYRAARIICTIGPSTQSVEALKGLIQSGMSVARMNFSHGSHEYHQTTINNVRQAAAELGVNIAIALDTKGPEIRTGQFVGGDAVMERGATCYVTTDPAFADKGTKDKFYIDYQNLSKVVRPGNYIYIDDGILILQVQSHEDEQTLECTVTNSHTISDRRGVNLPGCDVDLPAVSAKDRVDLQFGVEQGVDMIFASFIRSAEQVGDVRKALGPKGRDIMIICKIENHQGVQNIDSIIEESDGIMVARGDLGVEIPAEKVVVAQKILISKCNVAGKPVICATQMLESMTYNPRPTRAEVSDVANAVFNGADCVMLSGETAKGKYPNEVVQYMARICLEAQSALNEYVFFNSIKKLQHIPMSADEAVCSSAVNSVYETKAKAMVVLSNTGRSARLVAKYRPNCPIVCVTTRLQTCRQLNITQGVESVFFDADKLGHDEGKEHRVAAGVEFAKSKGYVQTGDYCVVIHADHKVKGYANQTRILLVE
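Purified LmPK (0.1 nM) with 0.5 mM PEP and 0.1 mM ADP in imidazole buffer pH 7.2 with MgCl2/KCl, 1 h at room temperature. ATP formed was read by luciferase luminescence and normalized to no-enzyme and uninhibited controls.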
AMA1 RON2 block – qHTS for Inhibitors of AMA1-RON; Towards Development of Antimalarial Drug Lead: Primary Screen; 360,000 tested, 0.2% active; Potency, µM (titrated, usually from 58.2 µM), for inactives: at the top dose activity change, negative = inhibition, hits mostly inhibitors; Plasmodium falciparum AMA1 (3D7) - RON2 peptide interaction; AlphaScreen AMA1-biotinylated RON2 peptide binding;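 further: 0% = vehicle wells and -100% = peptide control; nearly all actives have a fitted effect of over 45% in size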
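AMA1 (3D7) with his tag at 25 nM final met compounds first, then biotinylated RON2 peptide at 25 nM; detection used donor plus acceptor beads, 10 µg/mL apiece, read by AlphaScreen after 30 min at room temperature.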
TbPYK inhibitor – qHTS of Trypanosoma Brucei Inhibitors. 410,000 tested, 0.12% active. pyruvate kinase (Trypanosoma brucei), Q57TT1. Potency, µM (series often up to 76.8 µM), for the others: at the highest dose activity, negative = inhibition, hits mostly inhibitors. TbPYK enzyme, Kinase-Glo Plus ATP luminescence, 45 min; further: nearly all actives have a fitted effect of over 50% in size
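In this concentration-response screen, enzyme-free wells defined baseline while DMSO plates tracked drift. Each reaction combined TbPYK, substrate, compound and 130 uM ADP for 45 min at room temperature. Kinase-Glo Plus luminescence gave the signal.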
RE007 growth inh – qHTS Assay for Inhibitors of the HIV-1 protein Vpr. S. pombe RE007 Vpr strain, BacTiter-Glo ATP luminescence, 24 h. Potency, µM (series often up to 92.2 µM), inactives show at the highest dose activity change, negative = less growth, usual class: inhibitors. 360,000 tested, 0.21% active. AID 651644, 2012; active means well fitted falling curve with a large enough effect; inconclusive means small, poorly fitted or top-dose-only effect; inactive means no such curve, though single readings can be large or run the other way; further: nearly all actives have a fitted effect of over 50% in size
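Fission yeast strain RE007, carrying one chromosomally integrated HIV-1 vpr copy, was seeded at OD 0.01 in PMG+AL medium with 23 nL pinned compound. After 24 h at 30 °C and 99% humidity, viability was read by BacTiter-Glo luminescence.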
Sm TGR block – qHTS Assay for the Inhibitors of Schistosoma Mansoni Peroxiredoxins; Schistosoma mansoni thioredoxin glutathione reductase (TGR), Q962Y6; purified TGR, DTNB reduction, TNB absorbance 405 nm; AID 485364, 2010; Potency, µM (highest dose often 114 µM), inactives show at the highest dose activity change, negative = inhibition, usual class: inhibitors; 360,000 tested, 3% active; further: nearly all actives have a fitted effect of over 60% in size
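Kinetic colorimetric format: TGR-catalysed, NADPH-driven DTNB reduction monitored via TNB absorbance. Enzyme dispensed at 20 nM; compound exposure 15 min at room temperature before reaction start.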
* hit, by the source's call; ? = inconclusive; . = not tested or not shown; [ ] = dose if it differs, or a comment. Unless noted, the call rests on the fitted dose curve; in most records, active means well fitted curve in the direction sought with a large enough effect; inconclusive means small, poorly fitted or top-dose-only effect, or another doubt; inactive means no such curve, though single readings can be large; an effect the other way counts as inactive or inconclusive. Unless noted, on the % scale 0 is the no-effect control and ±100 the full control effect; potency means the concentration at half of the fitted maximal effect.

SMILES	LmPK inhibitor	AMA1 RON2 block	TbPYK inhibitor	RE007 growth inh	Sm TGR block
CCOC(=O)c1ccc(NC(=O)CCS(=O)(=O)c2ccc(Br)s2)cc1	4%	4%	0%	4%	11µM*
C=CC(=O)Nc1sc2c(c1C(N)=O)CCCC2	.	-2%	7%	-2%	40µM*
CCC(Cc1ccccc1)NC(=O)c1csc2c1CCCCC2 (stereo not drawn)	.	.	2%	.	24%
COc1cc(/C=C/CN2CCN(CCC(C)C)C(CCO)C2)ccc1O (stereo not drawn)	-5%	6%	1%	-14%	13µM*
COc1ccccc1-n1c(-c2cc(-c3ccc(F)cc3)n[nH]2)n[nH]c1=S	-28%	47%	?	8%	-19%
COc1ccc(-n2c(CCc3ccccc3)n[nH]c2=S)cc1	-8%	89%	?	-4%	-2%
CCN1CCc2nc3sc(C(=O)c4ccccc4)c(N)c3cc2C1	.	.	-10%	.	-2%
O=C(NC(=S)Nc1ccc(-c2ccc(CO)o2)cc1)c1cccs1	-6%[11.5 µM]	70%	-12%	8%	8.9µM*
Cc1ccccc1N(CC(=O)NCc1ccco1)C(=O)CNS(=O)(=O)c1ccc(F)cc1	-2%	0%	0%	9%	40µM*
Cc1cccc(OCc2nc(CC(=O)Nc3ccc(Cl)cc3)cs2)c1	.	.	-6%	.	-3%
O=C(O)c1ccccc1SC1CC(=O)N(C2CCCCC2)C1=O (stereo not drawn)	0%	-1%	-5%	8%	4µM*
CCc1nnc2c3ccccc3nc(N3CCN(c4cc(C)ccc4C)CC3)n12	.	.	3%	.	11%
CN(c1nnc(NC(=O)Nc2ccccc2C(F)(F)F)s1)C1CCCCC1	.	.	4%	.	-2%
Cc1ccc(NC(=O)COC(=O)Cc2c[nH]c3ccccc23)cc1F	.	-20%	4%	-13%	50µM*
COc1ccc(C(CC(=O)Nc2ccc(OC)c(OC)c2)N2Cc3ccccc3C2=O)cc1 (stereo not drawn)	.	.	0%	.	12%
CCOC(=O)C1=C(C)OC(N)=C(C#N)C1c1cc(SCC)oc1C (stereo not drawn)	-1%	-12%	-4%	?	45µM*
Cc1cc(C)c(S(=O)(=O)NCC(c2cccs2)S(=O)(=O)c2ccccc2)c(C)c1 (stereo not drawn)	.	.	2%	.	0.32µM*
O=C(NC(=S)NNC(=O)c1cccs1)c1ccccc1	-2%	139%	-17%	-20%	50µM*
Cc1c(-c2cccc(NC(=O)Nc3ccccc3)c2)nc2ncccn12	.	.	-10%	.	9%
Cc1cccc(C)c1NC(=O)c1ccc2nc(CCc3ccccc3)oc2c1	.	.	-3%	.	2%
NC(N)=NCCCC(N)C(=O)O (stereo not drawn)	.	.	1%	.	.
Cc1ccc(S(=O)(=O)NCC(=O)N(CC(=O)NCc2ccco2)Cc2cccs2)cc1	0%	-14%	-2%	-15%	-36%
CC(C)c1nc2ccc(C(=O)Nc3ccccc3F)cc2o1	.	.	2%	.	-2%
CC1C(=O)Nc2ccc(S(=O)(=O)N3CCCCC3)cc2NC1=O (stereo not drawn)	.	.	8%	.	-6%
Nc1cccc(Nc2ncnc3ccccc23)c1	30%	0%	7%	13%	4%
CCOC(=O)c1cc(-c2ccc(F)cc2)n(CCC(=O)Nc2nc3ccc(OC)cc3s2)c1C	.	.	2%[15.4 µM]	.	-9%
Cc1ccc(C)c(NNC(N)=S)c1	5%	19%	-4%	?	-11%
Cc1ccc(/C=C2/NC(=O)N(c3ccccc3)C2=O)o1	1%	34%	?	63µM*	32µM*
CCc1cc2c(=O)n(Cc3ccco3)c(SCC(=O)NCC3CCCO3)nc2s1 (stereo not drawn)	3%	-4%	0%	7%	-32%
Cn1cnc([N+](=O)[O-])c1S(=O)(=O)c1ccc(Cl)cc1	-1%	12%	-4%	?	0.1µM*
